Inhibition data for 60 molecules are collected here from PubChem BioAssay AID1671202 (University of Kansas High Throughput Screening Laboratory, 2021).

Where “and” joins values, the source holds several entries; their conditions need not be identical. Equal entries are not always repeated. Hit rate of the full screen: of about 190,000 compounds, about 6,900 (3.6%) were called active. Rule as the data show it: active = inhibition above about 50%; inactive = the rest. Only a selection was taken, and actives are over-represented in it overall.

In this assay the target is Huntingtin (Homo sapiens) (UniProt P42858). The assay can be described thus: mutant huntingtin-calmodulin interaction inhibitors – biochemical, AlphaScreen, primary screen (AID 1671202).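 As to Inhibition: 0% = both proteins with DMSO and 100% = one protein alone.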 The settings on record: AlphaScreen His-mHTT/GST-CaM binding, luminescence; at 15 µM, stronger effect = higher value.
Chain of Huntingtin (Homo sapiens) (P42858 whole entry, looked up, stated change not applied): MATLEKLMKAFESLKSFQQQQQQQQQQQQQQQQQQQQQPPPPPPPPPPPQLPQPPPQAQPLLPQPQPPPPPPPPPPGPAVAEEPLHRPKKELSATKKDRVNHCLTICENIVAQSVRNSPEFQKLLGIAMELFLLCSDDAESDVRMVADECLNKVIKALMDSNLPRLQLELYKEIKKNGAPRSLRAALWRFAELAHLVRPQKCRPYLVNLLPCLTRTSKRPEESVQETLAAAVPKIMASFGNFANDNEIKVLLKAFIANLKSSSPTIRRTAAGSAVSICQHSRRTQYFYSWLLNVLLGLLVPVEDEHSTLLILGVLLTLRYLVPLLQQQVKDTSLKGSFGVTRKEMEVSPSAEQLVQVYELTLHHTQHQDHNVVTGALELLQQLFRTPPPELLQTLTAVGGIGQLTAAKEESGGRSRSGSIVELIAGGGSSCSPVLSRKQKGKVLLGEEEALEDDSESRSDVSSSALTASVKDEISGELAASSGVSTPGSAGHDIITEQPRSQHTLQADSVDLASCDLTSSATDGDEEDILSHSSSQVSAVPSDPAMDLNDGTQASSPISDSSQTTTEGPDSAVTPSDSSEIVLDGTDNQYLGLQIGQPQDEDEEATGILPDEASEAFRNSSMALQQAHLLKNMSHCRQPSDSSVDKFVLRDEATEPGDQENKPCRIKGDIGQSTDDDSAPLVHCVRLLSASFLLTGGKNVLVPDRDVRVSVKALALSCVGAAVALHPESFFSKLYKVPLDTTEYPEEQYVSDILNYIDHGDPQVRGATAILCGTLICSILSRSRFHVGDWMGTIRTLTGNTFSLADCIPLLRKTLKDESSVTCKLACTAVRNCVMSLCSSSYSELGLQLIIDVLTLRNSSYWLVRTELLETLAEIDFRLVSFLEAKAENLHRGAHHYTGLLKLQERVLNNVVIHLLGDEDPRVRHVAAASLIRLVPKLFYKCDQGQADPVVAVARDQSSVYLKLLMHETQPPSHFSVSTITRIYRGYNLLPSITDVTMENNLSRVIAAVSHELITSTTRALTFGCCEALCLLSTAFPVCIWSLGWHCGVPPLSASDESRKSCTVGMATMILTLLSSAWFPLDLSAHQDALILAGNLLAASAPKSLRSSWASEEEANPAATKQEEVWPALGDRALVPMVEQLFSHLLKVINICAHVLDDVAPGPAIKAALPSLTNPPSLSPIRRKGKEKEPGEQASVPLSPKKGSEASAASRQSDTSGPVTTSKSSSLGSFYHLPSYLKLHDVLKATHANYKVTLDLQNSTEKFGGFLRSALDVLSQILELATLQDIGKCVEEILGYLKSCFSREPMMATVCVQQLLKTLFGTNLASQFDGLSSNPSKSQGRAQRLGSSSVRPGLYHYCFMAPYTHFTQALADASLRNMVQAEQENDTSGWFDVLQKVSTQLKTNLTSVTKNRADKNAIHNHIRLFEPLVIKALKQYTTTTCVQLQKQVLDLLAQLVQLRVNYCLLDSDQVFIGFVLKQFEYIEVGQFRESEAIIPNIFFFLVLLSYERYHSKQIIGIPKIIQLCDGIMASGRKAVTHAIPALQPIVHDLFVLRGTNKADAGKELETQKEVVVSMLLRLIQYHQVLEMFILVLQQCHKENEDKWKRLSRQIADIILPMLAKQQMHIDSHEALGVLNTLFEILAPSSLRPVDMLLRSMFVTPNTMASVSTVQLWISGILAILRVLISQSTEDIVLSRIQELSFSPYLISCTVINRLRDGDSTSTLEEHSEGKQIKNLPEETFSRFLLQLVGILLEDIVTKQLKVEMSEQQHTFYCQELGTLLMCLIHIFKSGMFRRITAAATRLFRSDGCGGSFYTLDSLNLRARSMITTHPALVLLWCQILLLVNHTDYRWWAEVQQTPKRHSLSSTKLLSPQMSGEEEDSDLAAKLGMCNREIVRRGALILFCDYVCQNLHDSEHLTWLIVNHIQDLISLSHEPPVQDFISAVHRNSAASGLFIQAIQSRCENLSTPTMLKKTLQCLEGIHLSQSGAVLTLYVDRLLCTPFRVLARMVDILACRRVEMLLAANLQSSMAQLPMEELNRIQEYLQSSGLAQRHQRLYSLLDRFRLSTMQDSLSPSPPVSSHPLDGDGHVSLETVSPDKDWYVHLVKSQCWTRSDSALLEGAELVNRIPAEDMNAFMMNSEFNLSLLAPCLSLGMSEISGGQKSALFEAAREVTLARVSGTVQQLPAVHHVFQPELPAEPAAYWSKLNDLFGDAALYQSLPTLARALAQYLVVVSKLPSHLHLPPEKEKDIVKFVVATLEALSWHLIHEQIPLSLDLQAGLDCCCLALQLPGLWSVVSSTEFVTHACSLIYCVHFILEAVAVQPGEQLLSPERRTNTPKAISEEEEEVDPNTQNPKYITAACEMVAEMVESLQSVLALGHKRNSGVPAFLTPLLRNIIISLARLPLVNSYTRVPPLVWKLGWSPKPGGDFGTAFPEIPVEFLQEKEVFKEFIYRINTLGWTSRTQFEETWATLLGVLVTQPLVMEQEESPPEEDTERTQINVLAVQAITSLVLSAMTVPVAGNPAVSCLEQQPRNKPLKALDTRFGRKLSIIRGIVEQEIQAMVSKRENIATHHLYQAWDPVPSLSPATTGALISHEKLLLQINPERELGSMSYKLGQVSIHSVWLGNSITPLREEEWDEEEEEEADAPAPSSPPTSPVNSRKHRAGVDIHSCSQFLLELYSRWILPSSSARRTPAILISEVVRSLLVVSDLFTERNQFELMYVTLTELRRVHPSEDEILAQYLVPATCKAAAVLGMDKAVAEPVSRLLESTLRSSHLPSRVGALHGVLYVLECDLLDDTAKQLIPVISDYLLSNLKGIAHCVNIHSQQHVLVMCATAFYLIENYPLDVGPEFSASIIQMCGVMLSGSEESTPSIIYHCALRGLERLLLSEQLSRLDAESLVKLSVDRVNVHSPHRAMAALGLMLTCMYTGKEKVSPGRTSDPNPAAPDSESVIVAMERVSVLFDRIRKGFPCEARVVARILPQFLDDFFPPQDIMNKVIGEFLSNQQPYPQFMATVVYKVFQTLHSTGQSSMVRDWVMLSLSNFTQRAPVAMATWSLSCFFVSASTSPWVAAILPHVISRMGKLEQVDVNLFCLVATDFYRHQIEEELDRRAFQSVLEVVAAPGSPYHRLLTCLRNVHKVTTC
With `CC1=C/C(=N\Oc2ccc3noc4c3c2C(=O)c2ccccc2-4)C(C(C)C)=CC1=O`, the inhibition result was “active”.
The figure for `Cc1ccc(-c2ccc(CN3C(C(C)C)C(=O)N(Cc4cn(CCC5OCCCO5)nn4)CCS3(=O)=O)cc2)cc1` (stereo not given) is 19% (inactive).
Under `O=C1C2C(C(=O)N1c1ccccc1[N+](=O)[O-])C1C=CC2C12CC2` (stereo not given) stands 3% (inactive); under `CC(=O)c1cc2c3c(c1)C1C=CCC1C(c1cccc([N+](=O)[O-])c1)N3CC1CC=CC21` (stereo not given), 97% (active).
For the molecule `c1ccc2c(c1)CCN2c1nc(N2CCOCC2)c2n[nH]nc2n1`, the inhibition is 83.5% (active).
Under `CC(=O)NCc1cnn(-c2ccc(C(=O)Nc3ccccc3)cc2)c1` stands -1.5% (inactive); under `CCOc1cc(C=C2C(=O)OC(C)(c3ccccc3)OC2=O)ccc1O` (stereo not given), 7% (inactive).
Under `CCn1nnc2c(N3CCN(C(=O)Nc4ccccc4C(F)(F)F)CC3)ncnc21` stands -3.4% (inactive); under `Cc1ccc(S(=O)(=O)N2CCc3c(c(COc4ccccc4)nn3C)C2)cc1C`, 60.3% (active); under `Cc1ccc(C)c(C(O)=C2C(=O)C(=O)N(CCCN3CCOCC3)C2c2ccncc2)c1` (stereo not given), -2.8% (inactive).
Under `CC(C)C[C@@H](COc1ccccc1)N1CCN(CC(C)C)CCC1=O` stands 5.6% (inactive).
In the case of `CCOc1cc(-c2ccc(O)c(OC)c2)cc(=O)c2c(C)oc(C)c12`, the inhibition was 51% (active).
Under `CCOc1ccc(NS(=O)(=O)c2ccc(Cl)cc2)cc1` stands -13% (inactive); under `CC(=O)NC(Cc1c[nH]c2ccccc12)C(=O)O` (stereo not given), 3.4% (inactive); under `COc1ccccc1NC(=O)C(CCS(C)(=O)=O)NC(C)=O` (stereo not given), 0% (inactive).
`O=C(c1ccccc1)N1CCCC(c2ccnc(Nc3ccccc3)n2)C1` (stereo not given): the inhibition is 43.6% (inactive).
Take `COc1ccc(N=Cc2ccc(Cl)c([N+](=O)[O-])c2)cc1OC`: the inhibition is 57% (active).
Under `COc1cc(Cl)c(NC(=O)C2CCCN(C(=O)c3cc(C)cc(C)c3)C2)c(OC)c1` (stereo not given) stands 1.7% (inactive); under `O=C1OC(c2cccc(F)c2)=N/C1=C\c1ccc(Br)cc1`, -1% (inactive).
The figure for `O=C(Nc1ccc(C(F)(F)F)cc1)N1CCc2c(nc[nH]c2=O)C1` is -3.4% (inactive); for `CN(C)c1ccc(/C=C/CN2CCN(c3ccccc3F)CC2)cc1` it is 72.5% (active); for `CSc1ccc(C2C=C(c3cccs3)Nc3nnnn32)cc1` (stereo not given) it is 2% (inactive).
The figure for `O=C(c1ccc(F)cc1)N1CCC(N2CCC(C(=O)N3CCCCC3)CC2)CC1` is -3.3% (inactive); for `N#Cc1ccc(C(=O)N2CCCC(c3ccnc(Nc4cccc(F)c4)n3)C2)cc1` (stereo not given) it is 6.41% (inactive); for `O=C(CSc1nc2ccsc2c(=O)n1Cc1ccccc1F)NC1CCCC1` it is -3% (inactive).
Turning to `O=C(Cc1ccc(F)cc1Cl)N1CCCC1c1cccc(F)c1` (stereo not given), the inhibition was -1.36% (inactive).
The figure for `O=c1cc(-c2ccccc2)sc2ccc(Cl)cc12` is 7% (inactive); for `COc1ccc(C=C2Oc3c(ccc(OC(=O)N4CCOCC4)c3C)C2=O)cc1OC` it is 1.6% (inactive).
The figure for `O=C(NCc1ccco1)c1cc2nc(-c3ccc(Cl)cc3)cc(C(F)(F)F)n2n1` is -2% (inactive); for `Cc1ccc(N=Cc2ccc(Cl)cc2Cl)c(O)c1` it is 12% (inactive).
The figure for `Cc1cc2c(N3CCC(C(=O)Nc4cccc(F)c4)CC3)nccc2s1` is 45.2% (inactive).
For the molecule `O=C(c1ccsc1)N1CCCC2(C1)Nc1ccccc1NC2=NC1CCCC1` (stereo not given), the inhibition is 4.96% (inactive).
The figure for `CCN1C(=Cc2cc[n+](-c3ccccc3)cc2)C=Cc2ccccc21` is 65% (active); for `O=C(c1ccc(-c2ccsc2)nc1)N1CCOCC1` it is -3.2% (inactive); for `COc1cccc(N=Cc2cc(Br)ccc2O)c1` it is 13% (inactive).
Under `OCCNc1ncnc2sc3c(c12)CCCCC3` stands 1.3% (inactive).
Under `CC(=O)C1=C(C)NC(SCC(=O)c2ccccc2)=C(C#N)C1c1ccc(Br)cc1` (stereo not given) stands -23.7% (inactive).
`COc1ccc(-n2nc3c(c2NC(=O)c2ccccc2Cl)CSC3)cc1`: the inhibition was 22% (inactive).
Under `COc1ccc2oc(-c3ccc(NC(=O)c4cccc(Br)c4)cc3)nc2c1` stands 34% (inactive).
For `COc1cccc(C2CC(c3ccc(C)cc3C)=NC3(CCN(C(C)=O)CC3)N2)c1O` (stereo not given), the inhibition is 7.51% (inactive).
The figure for `O=C(CCn1c(=O)c2sccc2n(Cc2cccc(Cl)c2)c1=O)NCc1ccccc1` is -2% (inactive).
Under `N#C/C(=C\c1cccn1-c1ccc([N+](=O)[O-])cc1)c1nn(CCO)c(N)c1C#N` stands -2.4% (inactive) and 4% (inactive).
The figure for `CCn1c(=NC(=O)c2ccc(S(=O)(=O)N(C)C)cc2)sc2cc(F)ccc21` is 3% (inactive); for `CN(C)c1ccc(C(O)(c2ccccc2)c2ccccc2)cc1` it is 76% (active); for `CCOc1ccc(NC(=O)c2ccc(F)c(S(=O)(=O)NC3CCCCCC3)c2)cc1` it is 11% (inactive).
For the molecule `CCOC(=O)C1CCCN(CC(O)COC2CC3CCC2(C)C3(C)C)C1` (stereo not given), the inhibition is 6.9% (inactive).
The figure for `CSc1cccc(NC(=O)NCCNc2cc(-n3ccnc3C)nc(C)n2)c1` is 99.9% (active); for `O=C(NCCN1CCOCC1)Nc1cccc(Cl)c1` it is -4% (inactive); for `COc1cccc(Nc2ncc3c(n2)CCN(Cc2ccc(F)c(F)c2)C3)c1` it is 33.9% (inactive).
For `CCC(Sc1nc2n[nH]c(C)c2c(=N)n1-c1ccc(Br)cc1)C(=O)NCCOC` (stereo not given), the inhibition was 75% (active).
Under `O=C(Cc1ccc(F)cc1)NC1CCCC1` stands -1.1% (inactive); under `c1ccc(-c2n[nH]c(C3CCN(Cc4cccnc4)CC3)n2)cc1`, 9.4% (inactive); under `Nc1c(C(=O)Nc2ccccc2I)sc2nc(-c3cccs3)ccc12`, -8% (inactive).
The figure for `Cc1ccc(C(=O)N2CCC(CC(=O)NCCN3CCCCCC3)CC2)cc1` is 13.3% (inactive); for `O=C(NC1CCCCC1)C1CC(c2ccc(F)cc2)=NO1` (stereo not given) it is -5.78% (inactive); for `CN1CCN(Cc2c(O)ccc3c2OC(=Cc2cc4cc(Br)ccc4o2)C3=O)CC1` it is 61.5% (active).
Under `CC(C)n1c(COc2ccccc2)nc2ccccc21` stands -16% (inactive); under `COc1ccc(NC(=O)C2CC(=O)N(C)C(=Nc3ccc(C)c(C)c3)S2)cc1` (stereo not given), 22% (inactive); under `CC1=C(C#N)C(=O)N(CC(C)O)C(=O)/C1=C\c1ccc(-c2cccc(Cl)c2Cl)o1` (stereo not given), 93% (active).
Consider `COc1ccc(-c2cc3c(c4c2ccn4C)C2CCC3C2)cn1` (stereo not given), for which the inhibition was 52.6% (active).
